The subject of the assay is Plasmodium falciparum NF54/iGP1_RE9H ulg8 stage V gametocytes. Briefly: gametocyte viability (luciferase signal relative to DMSO control) (% of DMSO control); higher = less gametocytocidal activity, active = 50 or less. The following applies: exposure time: 72 h. Put shortly: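 Viability was calculated relative to the mean of DMSO vehicle wells on each plate. Day-12 stage V gametocytes of line NF54/iGP1_RE9Hulg8 (~2.5% gametocytemia, 3% hematocrit, 0.5% Albumax II medium) were exposed in 96-well plates to compounds at final 10 µM or 1 µM, one well each, for 72 h at 37 °C. Luminescence was then read on an IVIS Lumina II after D-luciferin addition.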

The source of these data is the supplement of paper PMC12297408.

Each structure is given as a SMILES string. Counter-ions that a name gives are not always drawn. Screen size: about 1,300 compounds; about 40 (3%) showed activity. Only a selection was taken, and actives are over-represented in it overall. A number with no mark means an inactive call.

Regarding `CN(N=O)C(=O)N[C@H]1C(O)O[C@H](CO)[C@@H](O)[C@@H]1O` (mixture of isomers) [Streptozotocin], the gametocyte viability was 84.7 (concentration: 1 µM) and 92.1 (concentration: 10 µM).
For `NC(=O)C(c1ccccc1)(c1ccccc1)[C@@H]1CCN(CCc2ccc3c(c2)CCO3)C1` [Darifenacin hydrobromide] the same measures were 81.7 and 84.2.
As for `CN(C)[C@@H]1C(=O)C(C(=O)NCNCCCC[C@H](N)C(=O)O)=C(O)[C@@]2(O)C(=O)C3=C(O)c4c(O)cccc4[C@@](C)(O)[C@H]3C[C@@H]12` [Lymecycline], the gametocyte viability was 88.7 (concentration: 1 µM) and 84.6 (concentration: 10 µM).
Consider `COc1ccc2[nH]c([S+]([O-])Cc3ncc(C)c(OC)c3C)nc2n1` (configuration not stated) [Tenatoprazole], for which the gametocyte viability reads like this: (concentration: 1 µM) 90.8; (concentration: 10 µM) 79.8.
For `CC(C)(C#N)c1cc(Cn2cncn2)cc(C(C)(C)C#N)c1` [Anastrozole] the same measures were 77.6 and 45.8 (active).
On to `CN1CCN(CCCN2c3ccccc3Sc3ccc(S(=O)(=O)N(C)C)cc32)CC1` [Thioproperazine dimesylate], for which the gametocyte viability (concentration: 1 µM) is 81.7 and the gametocyte viability (concentration: 10 µM) was 52.8.
With `O=C1c2cccc(O)c2C(=O)c2c(O)cccc21` [1,8-Dihydroxyanthraquinone], the gametocyte viability (concentration: 1 µM) was 82.8 and the gametocyte viability (concentration: 10 µM) was 85.1.
For `CCOC(=O)O[C@]1(C(=O)OCCl)CC[C@H]2[C@@H]3CCC4=CC(=O)C=C[C@]4(C)[C@H]3[C@@H](O)C[C@@]21C` [Loteprednol etabonate], the gametocyte viability runs as follows: (concentration: 1 µM) 88.2; (concentration: 10 µM) 85.
As for `O=C1OC(CN2CCOCC2)CN1/N=C/c1ccc([N+](=O)[O-])o1` (stereo not drawn) [Furaltadone hydrochloride], the gametocyte viability is 89.7 (concentration: 1 µM) and 93.4 (concentration: 10 µM).
On to `CCC1=C(C)CN(C(=O)NCCc2ccc(S(=O)(=O)NC(=O)N[C@H]3CC[C@H](C)CC3)cc2)C1=O` [Glimepiride], for which the gametocyte viability (concentration: 1 µM) is 97.7 and the gametocyte viability (concentration: 10 µM) is 101.
Turning to `O=C(O)CN(CCN(CC(=O)O)CC(=O)O)CCN(CC(=O)O)CC(=O)O` [Pentetic acid], the gametocyte viability was 101 (concentration: 1 µM) and 101 (concentration: 10 µM).
As to `CN(C)CCc1c[nH]c2ccc(Cn3cncn3)cc12` [Rizatriptan benzoate], the gametocyte viability was 84.2 (concentration: 1 µM) and 84 (concentration: 10 µM).
As to `CCN(CCO)CCCC(C)Nc1ccnc2cc(Cl)ccc12` (stereo not drawn) [Hydroxychloroquine sulfate], the gametocyte viability is, setting by setting: (concentration: 1 µM) 83.3; (concentration: 10 µM) 80.8.
Consider `CC(Oc1c(Cl)cccc1Cl)C1=NCCN1` (configuration not stated) [Lofexidine], for which the gametocyte viability is, setting by setting: (concentration: 1 µM) 92.5; (concentration: 10 µM) 90.5.
For `Nc1ccc(S(=O)(=O)Nc2nccs2)cc1` [Sulfathiazole] the same measures were 96.7 and 91.9.
Consider `O=C1[C@H]2CCCC[C@H]2C(=O)N1CCCCN1CCN(c2nsc3ccccc23)CC1` [Perospirone], for which the gametocyte viability reads like this: (concentration: 1 µM) 64.7; (concentration: 10 µM) 39.7 (active).
Consider `O=C1C(=O)c2ccccc2C(O)=C1C1CCC(c2ccc(Cl)cc2)CC1` (configuration not stated) [Atovaquone], for which the gametocyte viability runs as follows: (concentration: 1 µM) 91.4; (concentration: 10 µM) 99.6.
With `COc1ccccc1N1CCN(CC(O)COc2cccc3ccccc23)CC1` (configuration not stated) [Naftopidil dihydrochloride], the gametocyte viability is 90.8 (concentration: 1 µM) and 83.2 (concentration: 10 µM).
Regarding `Fc1ccc(C(c2ccc(F)cc2)N2CCN(C/C=C/c3ccccc3)CC2)cc1` [Flunarizine dihydrochloride], the gametocyte viability is 81.5 (concentration: 1 µM) and 95.1 (concentration: 10 µM).
Turning to `CCSc1ccc2c(c1)N(CCCN1CCN(C)CC1)c1ccccc1S2` [Thiethylperazine dimalate], the gametocyte viability is 83.3 (concentration: 1 µM) and 32.4 (active) (concentration: 10 µM).
For `CC(C)CN(C[C@@H](O)[C@H](Cc1ccccc1)NC(=O)O[C@H]1CO[C@H]2OCC[C@H]21)S(=O)(=O)c1ccc(N)cc1` [Darunavir] the same measures were 82.6 and 81.5.
As to `CCN(CC)CCCC(C)Nc1c2ccc(Cl)cc2nc2ccc(OC)cc12` (stereo not drawn) [Quinacrine dihydrochloride dihydrate], the gametocyte viability runs as follows: (concentration: 1 µM) 113; (concentration: 10 µM) 44.5 (active).
For `O=C(O)c1ccccc1C(=O)Nc1ccc(S(=O)(=O)Nc2nccs2)cc1` [Phthalylsulfathiazole] the same measures were 82.3 and 85.4.
Turning to `CCCc1nc2c(C)cc(-c3nc4ccccc4n3C)cc2n1Cc1ccc(-c2ccccc2C(=O)O)cc1` [Telmisartan], the gametocyte viability (concentration: 1 µM) was 80 and the gametocyte viability (concentration: 10 µM) is 88.2.
For `CCOC(=O)NNc1nncc2ccccc12` [Todralazine hydrochloride], the gametocyte viability runs as follows: (concentration: 1 µM) 86.1; (concentration: 10 µM) 76.5.
With `CC(=O)N(O)CCCCCNC(=O)CCC(=O)N(O)CCCCCNC(=O)CCC(=O)N(O)CCCCCN` [Deferoxamine mesylate], the gametocyte viability is 90.6 (concentration: 1 µM) and 82.7 (concentration: 10 µM).
For `COc1cc(C(=O)OCCCN2CCCN(CCCOC(=O)c3cc(OC)c(OC)c(OC)c3)CC2)cc(OC)c1OC` [Dilazep dihydrochloride] the same measures were 85.4 and 94.7.
On to `C[C@@H](O)[C@H]1C(=O)N2C(C(=O)O)=C(SCCNC=N)C[C@H]12` [Imipenem], for which the gametocyte viability by setting is: (concentration: 1 µM) 88.8; (concentration: 10 µM) 87.5.
Regarding `CCCNC(C)C(=O)Nc1c(C)csc1C(=O)OC` (stereo not drawn) [Articaine hydrochloride], the gametocyte viability is 81.9 (concentration: 1 µM) and 83 (concentration: 10 µM).
Regarding `CN(C)CCN1C(=O)c2ccccc2N(C)c2ccccc21` [Dibenzepine hydrochloride], the gametocyte viability runs as follows: (concentration: 1 µM) 84.8; (concentration: 10 µM) 91.3.
As to `COc1cc(-c2ccc(N=Nc3ccc4c(S(=O)(=O)O)cc(S(=O)(=O)O)c(N)c4c3O)c(OC)c2)ccc1N=Nc1ccc2c(S(=O)(=O)O)cc(S(=O)(=O)O)c(N)c2c1O` [Chicago sky blue 6B], the gametocyte viability by setting is: (concentration: 1 µM) 80.1; (concentration: 10 µM) 82.1.
For `C=C1c2c(Cl)ccc(O)c2C(O)=C2C(=O)[C@]3(O)C(O)=C(C(N)=O)C(=O)[C@@H](N(C)C)[C@@H]3[C@@H](O)[C@H]12.O=C(O)c1cc(S(=O)(=O)O)ccc1O` [Meclocycline sulfosalicylate] the same measures were 80.9 and 83.5.
For `CCCc1cc(C(N)=S)ccn1` [Prothionamide], the gametocyte viability reads like this: (concentration: 1 µM) 93.7; (concentration: 10 µM) 95.2.
For `CC(C)(Sc1cc(C(C)(C)C)c(O)c(C(C)(C)C)c1)Sc1cc(C(C)(C)C)c(O)c(C(C)(C)C)c1` [Probucol] the same measures were 84.2 and 85.2.
With `S=c1[nH]cnc2nc[nH]c12` [Mercaptopurine], the gametocyte viability reads like this: (concentration: 1 µM) 82.1; (concentration: 10 µM) 84.9.
As for `CC1(C)O[C@@H]2C[C@H]3[C@@H]4C[C@H](F)C5=CC(=O)C=C[C@]5(C)[C@@]4(F)[C@@H](O)C[C@]3(C)[C@]2(C(=O)CO)O1` [Fluocinolone acetonide], the gametocyte viability runs as follows: (concentration: 1 µM) 83.3; (concentration: 10 µM) 83.3.
For `CC(C)(Oc1ccc(CCNC(=O)c2ccc(Cl)cc2)cc1)C(=O)O` [Bezafibrate], the gametocyte viability (concentration: 1 µM) was 98.6 and the gametocyte viability (concentration: 10 µM) is 97.
For `CCCCC(CC)CNC(=N)NC(=N)NCCCCCCNC(=N)NC(=N)NCC(CC)CCCC` (configuration not stated) [Alexidine dihydrochloride] the same measures were 36.2 (active) and 0.515 (active).
`NC[C@@H]1O[C@H](O[C@H]2[C@@H](O)[C@H](O[C@@H]3[C@@H](O)[C@H](N)C[C@H](N)[C@H]3O[C@H]3O[C@H](CN)[C@@H](O)[C@H](O)[C@H]3N)O[C@@H]2CO)[C@H](N)[C@@H](O)[C@@H]1O` [Neomycin sulfate]: the gametocyte viability is 81.7 (concentration: 1 µM) and 84.7 (concentration: 10 µM).
Turning to `CCCCCCCCCCCCCCCC[N+](C)(C)CCN(Cc1ccc(OC)cc1)c1ncccn1` [Thonzonium bromide], the gametocyte viability runs as follows: (concentration: 1 µM) 77; (concentration: 10 µM) 1.76 (active).
With `CCN(CC)CCNC(C(=O)OCCC(C)C)c1ccccc1` (stereo not drawn) [Camylofine chlorhydrate], the gametocyte viability by setting is: (concentration: 1 µM) 79.9; (concentration: 10 µM) 85.5.
On to `O=C(N/N=C/c1ccc([N+](=O)[O-])o1)c1ccc(O)cc1` [Nifuroxazide], for which the gametocyte viability is 95.9 (concentration: 1 µM) and 30.6 (active) (concentration: 10 µM).
Regarding `CN1CCC(=C2c3ccccc3CC(=O)c3sccc32)CC1` [Ketotifen fumarate], the gametocyte viability by setting is: (concentration: 1 µM) 79.5; (concentration: 10 µM) 84.2.
With `Cc1cccc(C)c1NC(=O)C(C)N` (configuration not stated) [Tocainide hydrochloride], the gametocyte viability runs as follows: (concentration: 1 µM) 91.8; (concentration: 10 µM) 90.2.
For `C[C@H](CCC(=O)O)[C@H]1CC[C@H]2[C@@H]3C(=O)C[C@@H]4CC(=O)CC[C@]4(C)[C@H]3CC(=O)[C@]12C` [Dehydrocholic acid], the gametocyte viability (concentration: 1 µM) was 95.4 and the gametocyte viability (concentration: 10 µM) was 93.6.
Regarding `O=C1c2cccc3c2[C@H](CCC3)CN1[C@@H]1CN2CCC1CC2` [Palonosetron hydrochloride], the gametocyte viability (concentration: 1 µM) is 85.5 and the gametocyte viability (concentration: 10 µM) is 81.6.
As for `CC(=O)OCC(=O)[C@@]12N=C(C)O[C@@H]1C[C@H]1[C@@H]3CCC4=CC(=O)C=C[C@]4(C)[C@H]3[C@@H](O)C[C@@]12C` [Deflazacort], the gametocyte viability by setting is: (concentration: 1 µM) 95.7; (concentration: 10 µM) 104.
For `CN(C)CC/C=C1/c2ccccc2COc2ccc(CC(=O)O)cc21` [Olopatadine hydrochloride] the same measures were 77.9 and 86.5.
As for `NC(=O)c1ccc[n+]([C@@H]2O[C@H](COP(=O)([O-])OP(=O)(O)OC[C@H]3O[C@@H](n4cnc5c(N)ncnc54)[C@H](O)[C@@H]3O)[C@@H](O)[C@H]2O)c1` [Nadide], the gametocyte viability reads like this: (concentration: 1 µM) 85.3; (concentration: 10 µM) 79.3.
For `CCCCNc1c(C(=O)OCC)c(C)nc2c1cnn2CC` [Tracazolate hydrochloride], the gametocyte viability was 88.5 (concentration: 1 µM) and 76.3 (concentration: 10 µM).
For `COc1cc2nc(N3CCN(C(=O)c4ccco4)CC3)nc(N)c2cc1OC` [Prazosin hydrochloride] the same measures were 90.8 and 42.9 (active).
With `CN/C(=N\CCSCc1nc[nH]c1C)NC#N` [Cimetidine], the gametocyte viability is, setting by setting: (concentration: 1 µM) 100; (concentration: 10 µM) 94.5.
For `Oc1c(Cl)cc(Cl)c2cccnc12` [Chloroxine], the gametocyte viability (concentration: 1 µM) is 83.4 and the gametocyte viability (concentration: 10 µM) is 84.2.
With `CCCCC1C(=O)N(c2ccccc2)N(c2ccccc2)C1=O` [Phenylbutazone], the gametocyte viability (concentration: 1 µM) was 91 and the gametocyte viability (concentration: 10 µM) is 85.4.
As for `CN1CCN2c3ncccc3Cc3ccccc3C2C1` (configuration not stated) [Mirtazapine], the gametocyte viability is 79.6 (concentration: 1 µM) and 77.4 (concentration: 10 µM).
As to `CC(C)NCC(O)c1ccc(O)c(O)c1` (single isomer, unassigned; (+)) [(+)-Isoproterenol (+)-bitartrate salt], the gametocyte viability by setting is: (concentration: 1 µM) 100; (concentration: 10 µM) 97.8.
